High-throughput results (PubChem BioAssay)
HP1b binding inh: HP1-beta chromodomain-methylated histone interaction inhibition. P83916. AlphaScreen HP1-beta / biotin-H3K9me3 peptide binding. Potency, µM (top dose mostly 114 µM), hits mostly inhibitors. 390,000 compounds, 0.56% hits. AID 540317; also: nearly all actives have a fitted effect of over 70% in size
Target sequence (P83916 whole entry, looked up): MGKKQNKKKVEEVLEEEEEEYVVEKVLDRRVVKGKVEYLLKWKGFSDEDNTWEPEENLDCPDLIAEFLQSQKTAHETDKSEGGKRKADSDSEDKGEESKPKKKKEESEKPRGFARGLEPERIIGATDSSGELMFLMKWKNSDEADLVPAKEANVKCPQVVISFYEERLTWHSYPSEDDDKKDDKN
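HP1-beta protein (50 nM final) preincubated 30 min at room temperature with biotinylated H3(1-18)K9me3 peptide (50 nM) in PBS pH 7.4, 0.01% Tween-20, then compound added for 30 min. AlphaScreen streptavidin donor/nickel chelate acceptor beads (10 ug/mL final), 30 min dark, luminescence read.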
BAZ2B block: BAZ2B (human) inhibition | 360,000 compounds, 4.4% hits | AlphaScreen BAZ2B-H3K14Ac peptide displacement | AID 504333 | Q9UIF8 | Potency, µM (doses to about 114 µM), hits mostly inhibitors; also: nearly all actives have a fitted effect of over 60% in size
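Complex of BAZ2B and biotin-H3K14Ac (50 nM apiece) forms over 30 min at RT, then faces library compounds up to 110 uM for another 30 min; AlphaScreen beads added, 20 min dark incubation, luminescence read.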
PLK1 PBD block: PLK1 (human) polo-box domain binding inhibition; P53350; Plk1 PBD binding of FITC phosphopeptide, fluorescence polarization; Potency, µM, most hits filed as inhibitors; 360,000 compounds, 2.8% hits; also: series mostly up to about 57 µM; nearly all actives have a fitted effect of over 65% in size
VDR inhibitor: vitamin D3 receptor (human) inhibition. VDR-SRC2-3 peptide fluorescence polarization, 2 h. Potency, µM, actives largely listed as inhibitors. 400,000 compounds, 0.93% hits. AID 504847
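Measured by FP: displacement of SRC2-3 coactivator peptide from VDR by library compounds, following a two-hour ambient incubation.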
JMJD2A Tudor: blocks the human JMJD2A Tudor domain; O75164; AlphaScreen JMJD2A-Tudor / H3K4me3 peptide binding; Potency, µM (doses to about 114 µM), usual class: inhibitors; 390,000 compounds, 4.4% hits; also: nearly all actives have a fitted effect of over 50% in size
L3MBTL1 block: blocks human L3MBTL1; AlphaScreen L3MBTL1–H3K9me1 peptide binding; Potency, µM (series often up to 57.1 µM), actives largely listed as inhibitors; 230,000 compounds, 0.66% hits; also: nearly all actives have a fitted effect of over 60% in size
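AlphaScreen proximity signal between nickel-chelate acceptor and streptavidin donor beads (final 10 ug/mL) reports binding of 50 nM L3MBTL1 to 75 nM biotin-H3 K9me1 peptide; complex incubated with compounds 30 min at room temperature; cefsulodin titration as control.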
A number is an active result; . = inactive; ? = inconclusive; / = no result given; ! = a repeat was not active. Only some compounds are listed: those with a hit (about 6.9% of all), similar ones and a draw of the others. Calls follow the shape of the dose curve; as a rule, active = well fitted curve in the direction sought with a large enough effect; inconclusive = small, poorly fitted or top-dose-only effect, or another doubt; inactive = no such curve, though single readings can be large; an effect the other way counts as inactive or inconclusive.

SMILES	HP1b binding inh	BAZ2B block	PLK1 PBD block	VDR inhibitor	JMJD2A Tudor	L3MBTL1 block
Cc1ccc(NC(=O)CN2C(=O)c3cccnc3Sc3ccccc32)cc1C	.	.	/	.	.	/
O=C(CC1C(=O)NCCN1CC1CCCCC1)NCc1cc(F)ccc1F (stereo not drawn)	.	.	3.77µM	?	11.2µM	.
Cc1cccc(C)c1Nc1nnc(SCC(=O)c2ccc(Br)s2)s1	?	.	24µM	?	?	.
CCOc1ccc(NC(=O)Cn2c(=O)n(Cc3ccc(C(=O)NCc4ccc(C)cc4)cc3)c(=O)c3ccccc32)cc1	.	?	/	.	.	/
Cc1ccc(NC(=O)c2ccco2)c(NC(=O)c2ccccc2C)c1	.	.	.	.	50.1µM	/
COc1ccc(-n2c(=O)c3c(c4cc(OC)ccc4n3C)n(Cc3cccc(OC)c3)c2=O)cc1	.	.	/	.	.	/
Cc1cccc(C)c1NCc1n[nH]c(=S)n1-c1ccccc1	.	.	.	.	39.8µM	?
COc1ccccc1C(=O)Nc1nnc(S(=O)(=O)N2CCCCCC2)s1	.	7.1µM!	.	.	20µM!	.
CC(/C=N/Nc1nc(C)cc(=O)[nH]1)=C\c1ccccc1	.	.	.	.	.	/
Cc1ccc(/C=C2\SC(=S)N(CCCC(=O)NNC(=O)c3ccccc3O)C2=O)cc1	.	?	.	.	.	/
CCc1cccc(CC)c1NC(=O)CNCc1cccs1	70.8µM	56.2µM	.	.	25.1µM	/
COc1ccc(Cn2ccnc2SCC(=O)Nc2ccc3c(c2)OCCO3)cc1	.	.	/	.	.	/
CC1=C(C(=O)NCc2ccccc2C)C2(CCCCC2)OC1=O	.	.	/	.	.	/
COc1cccc(NC(=O)Cn2c(=O)n(-c3cccc(OC)c3)c(=O)c3sc4ccccc4c32)c1	.	.	/	.	.	/
Nc1nnnn1CC(=O)N/N=C/c1cccs1	.	.	.	.	.	.
CC(C)C1Cc2c(sc3ncnc(NN)c23)CO1 (stereo not drawn)	.	28µM	.	.	25µM	/
O=C1/C(=C/c2cccs2)SC(=S)N1c1cccc(O)c1	.	?	.	.	16µM	.
CCOC(=O)[C@]12CCCC=C1N(Cc1ccco1)C(=O)[C@H](CC(=O)N1CCCC1)C2	/	/	.	/	/	/
CN(C)CCNc1ccc2ncn3c4ccc(O)cc4c(=O)c1c23	.	/	12µM	.	?	/
C/C(=N\Nc1ccc(C(=O)O)cc1)c1ccc(Br)cc1	?	50µM	.	.	71µM	?
O=[N+]([O-])c1ccc(N2CCN(Cc3ccc([N+](=O)[O-])o3)CC2)cc1	?	31.6µM	.	.	20µM	.
COc1ccc(NC(=O)Cc2ccc(Cl)c(Cl)c2)cn1	.	?	.	.	.	/
Cc1cc(/C=C2/NC(=O)N(Cc3ccccc3F)C2=O)c(C)n1C	.	?	30µM	.	?	.
CC(=O)c1ccccc1OCCCCN1CCCCC1	?	?	.	.	25µM	.
O=C(NC(C(=O)c1ccccc1)n1cnccc1=O)c1ccccc1 (stereo not drawn)	.	.	.	.	.	.
SMILES	HP1b binding inh	BAZ2B block	PLK1 PBD block	VDR inhibitor	JMJD2A Tudor	L3MBTL1 block
COc1ccc(CCNC(=O)c2cn(C)c3ccc(S(=O)(=O)N(C)C)cc3c2=O)cc1OC	.	/	/	.	.	/
COc1ccc(Cn2c(CCC(=O)Nc3ccc(C)cc3)nc3cccnc32)cc1	.	.	24µM	.	79µM!	/
CC(C(=O)Nc1ccc2c(c1)OCO2)N1CCN(C)CC1 (stereo not drawn)	22µM	45µM	.	.	0.79µM	.
CCOCCCn1c(SCC(=O)Nc2ccccc2Cl)nc2c(oc3ccccc32)c1=O	.	.	/	.	.	/
COc1ccc(C)cc1Nc1n[n+](-c2ccccc2)c(-c2c(Cl)cccc2Cl)s1	?	16µM	.	.	50µM	?
COc1cccc(NC(=O)CN(C)C(=O)c2cc(-c3ccc(C)o3)nc3ccccc23)c1	.	.	.	.	?	.
